Hits are enriched below; roughly 1.1% of the tested compounds scored in any of these assays.
TRPV1 potentiator: HTS Assay for Compounds that Act as Potentiators of the Vanilloid Receptor 1 | Transient receptor potential cation channel subfamily V member 1 (Homo sapiens), Q8NER1 | TRPV1-expressing cells, Fluo-8 calcium influx, capsaicin EC20 potentiation | potentiation, % at 8.33 µM | hit rate 0.02% among 320,000 | AID 540277, 2011; in the data active means potentiation above about 80%; inconclusive means between about 30% and that limit; further: 0% is about no effect
Target sequence (Q8NER1 whole entry, looked up): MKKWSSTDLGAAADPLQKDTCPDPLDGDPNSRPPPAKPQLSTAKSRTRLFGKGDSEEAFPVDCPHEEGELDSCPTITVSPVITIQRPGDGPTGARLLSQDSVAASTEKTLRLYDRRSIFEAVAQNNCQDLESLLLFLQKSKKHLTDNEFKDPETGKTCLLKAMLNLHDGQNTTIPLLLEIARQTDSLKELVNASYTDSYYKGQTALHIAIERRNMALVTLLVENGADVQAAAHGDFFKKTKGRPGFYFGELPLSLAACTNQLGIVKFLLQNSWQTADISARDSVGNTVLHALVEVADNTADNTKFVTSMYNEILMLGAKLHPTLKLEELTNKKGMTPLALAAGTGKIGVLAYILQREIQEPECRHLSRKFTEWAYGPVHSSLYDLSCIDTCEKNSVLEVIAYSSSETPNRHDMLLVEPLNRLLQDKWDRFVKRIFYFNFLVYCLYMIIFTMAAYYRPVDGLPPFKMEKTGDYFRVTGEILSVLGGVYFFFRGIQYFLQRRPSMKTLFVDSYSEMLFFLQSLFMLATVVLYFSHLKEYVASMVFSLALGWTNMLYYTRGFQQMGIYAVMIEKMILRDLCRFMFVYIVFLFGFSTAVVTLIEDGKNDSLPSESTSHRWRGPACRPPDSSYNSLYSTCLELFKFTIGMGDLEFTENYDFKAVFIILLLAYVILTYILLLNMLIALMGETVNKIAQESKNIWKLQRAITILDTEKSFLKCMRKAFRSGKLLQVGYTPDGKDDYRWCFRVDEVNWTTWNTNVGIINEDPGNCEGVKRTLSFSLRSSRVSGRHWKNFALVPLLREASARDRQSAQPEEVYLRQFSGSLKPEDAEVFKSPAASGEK
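TRPV1-expressing cells were cultured overnight at 35.5C and loaded with Fluo-8 calcium dye for 40 to 90 min at room temperature. After a 10 s baseline, compound was added and calcium influx was read kinetically for 3 min (ex 480/em 520 nm).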
RXFP1 ag: qHTS Assay for Agonists of the Relaxin Receptor RXFP1. Relaxin receptor 1 (Homo sapiens), Q9HBX9. HEK293T-RXFP1 cAMP TR-FRET, 30 min; response scale: percent of porcine relaxin response, buffer zero. Potency, µM (titrated, usually from 57.5 µM), without a hit: at the highest dose activation, most hits filed as activators. hit rate 0.3% among 370,000. AID 2676, 2010; active means well fitted activation curve with a large enough effect; inconclusive means small, poorly fitted or top-dose-only effect; further: potency means the concentration at half of the fitted maximal effect; on the % scale 0 is the no-effect control and ±100 the full control effect; nearly all actives have a fitted effect of over 60% in size
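cAMP rise read by TR-FRET after 30 min, 37C compound exposure (up to 58 uM) in RXFP1-transfected HEK293 cells with Ro 20174 present. EC50 from Hill-equation fits, with 29 nM porcine relaxin as 100% and buffer as basal.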
TRPV1 agonist: HTS Assay for Compounds that Act as Agonists of the Vanilloid Receptor 1; AID 540275, 2011; activation, % at 8.33 µM; hit rate 0.19% among 320,000; TRPV1-expressing cells, Fluo-8 calcium influx, agonist mode; Transient receptor potential cation channel subfamily V member 1 (Homo sapiens), Q8NER1; in the data active means activation above about 80%; inconclusive means between about 30% and that limit; further: 0% is about no effect
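TRPV1-expressing cells were cultured overnight at 35.5C and loaded with Fluo-8 calcium dye for 40 to 90 min at room temperature. After a 10 s baseline, compound was added and calcium influx was read kinetically for 3 min (ex 480/em 520 nm).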
RXFP1 antag: qHTS Assay for Antagonists of the Relaxin Receptor RXFP1; Relaxin receptor 1 (Homo sapiens), Q9HBX9; activity change, negative = inhibition, % at 57.5 µM; HEK293-RXFP1, relaxin-stimulated cAMP HTRF, 30 min; active compounds read low; hit rate 0.59% among 350,000;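 active means activity change of -60% or lower, but not beyond a set lower limit; inconclusive means change between -60% and -40%, or beyond the set limit; inactive means change above -40%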; further: on the % scale 0 is the no-effect control and ±100 the full control effect
gsp antag: qHTS for Antagonists of gsp, the Etiologic Mutation Responsible for Fibrous Dysplasia/McCune-Albright Syndrome: qHTS. Potency, µM (titrated, usually from 76.9 µM), for the others: at the highest dose activity change, negative = inhibition, usual class: inhibitors. hit rate 0.4% among 340,000. gsp-mutant cells, cAMP HTRF, 30 min; calls by dose curve; cell line not stated here;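 further: intracellular cAMP measured with PDE inhibitor Ro 20-1724 present during compound exposure; potency means the concentration at half of the fitted maximal effect; on the % scale 0 is the no-effect control and ±100 the full control effect; nearly all actives have a fitted effect of over 65% in size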
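HTRF cAMP measurement after 30 min RT detection following 30 min, 37C compound treatment alongside […] (added as 300 uM solution) in G418-selected cells seeded at 2000/well and grown 16–24 h.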
gsp ag: qHTS for Agonist of gsp, the Etiologic Mutation Responsible for Fibrous Dysplasia/McCune-Albright Syndrome: qHTS. gsp mutant cells, cAMP HTRF, 30 min. Potency, µM (series often up to 76.9 µM), inactives show at the highest dose activation (cAMP increase), hits mostly activators. hit rate 0.13% among 340,000; active means well fitted activation curve with a large enough effect; inconclusive means small, poorly fitted or top-dose-only effect, or another doubt; inactive means no such curve, though single readings can be large or run the other way; cell line not stated here;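 further: phosphodiesterase inhibitor Ro 20-1724 added with compounds to block cAMP breakdown; potency means the concentration at half of the fitted maximal effect; nearly all actives have a fitted effect of over 60% in size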
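Cells stably selected in G418 were plated at 2000/well, grown 16-24 hr, then given compounds in DMSO with the PDE inhibitor […] (300 uM solution added) for 30 min at 37C; cAMP was read by HTRF.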
Active calls of the source: *; i = inactive; ? = inconclusive; . = no result shown; [ ] = dose if it differs, or a comment.

SMILES	TRPV1 potentiator	RXFP1 ag	TRPV1 agonist	RXFP1 antag	gsp antag	gsp ag
Cc1ccc(-n2c(-c3ccco3)nc3c(cnn3-c3ccccc3Cl)c2=O)cc1	.	30%	.	.	.	.
O=C(NCc1ccccc1Cl)c1ccc(CSCc2ccccc2Cl)o1	.	0%	.	-29	.	.
Cc1[nH]c(=S)c(C#N)c(C)c1CC(=O)c1ccc(Br)cc1	-3	7%	3	-70*	-14%	-48%
O=C1CSC(=S)N1N=Cc1cccc(OCc2ccccc2)c1	.	.	.	-95*	.	-54%
Cc1ccc2c(c1C)-c1c(ccc(C)c1C)C(=O)C2=O	.	.	.	-69*	18%	9%
CCn1nc([N+](=O)[O-])c(C(C#N)c2nc3cc(C(F)(F)F)ccc3s2)c(Cl)c1=O (stereo not given)	-5	1%	-3	?	28µM*	-26%
CCC(C)c1ccc(NC(=O)N2CCOCC2)cc1 (stereo not given)	-24	-3%	93*	-4	4%	25%[15.4 µM]
Cc1ccc(CN2CCCn3nc(C(=O)NCCc4cccc(C)c4)cc3C2=O)cc1	.	0%	.	-22	.	.
CCn1cc([N+](=O)[O-])c(C(=O)N2N=C(c3ccc4ccccc4c3)CC2c2ccccc2O)n1 (stereo not given)	4	2%	1	3	?	-28%
COc1cc(C(=O)Nc2cccc(-c3nnc(-c4ccco4)o3)c2)ccc1OC(C)=O	14	4%	-1	-65*	-23%	-9%[15.4 µM]
CC(C)CCn1c(=O)c2ccccc2n2c(CCC(=O)NC3CCN(Cc4ccccc4)CC3)nnc12	-7	5%	10	-6	-3%	-58%
O=C1CCC(C(=O)N2CCCC(N3CCN(c4cccc(C(F)(F)F)c4)CC3)C2)=NN1 (stereo not given)	2	0%	4	-7	5%	4.5µM*
CC(C)(C)c1ccc(C(=O)Nc2ccc(S(N)(=O)=O)cc2)cc1	-2	-3%	86*	-16	-5%	-3%[15.4 µM]
Cc1nc(SC2CCOC2=O)c2c(C)c(C)sc2n1 (stereo not given)	19	?	4	-8	1%	20µM*
O=C(CSc1nc(-c2ccco2)nc2cc(=O)[nH]n12)Nc1ccccc1F	.	0%	.	-9	.	.
COc1cc(CNC(=O)CCCC/C=C/C(C)C)ccc1O	-2	0%	103*	.	-7%	.
COc1ccc(/C(C)=C/C(=O)O)c(OC)c1	.	.	.	-3	.	.
Cc1ccc(NC(=O)/C(Cl)=C\c2ccccc2)cc1	-2	1%	-1	-23	-2%	-10%[15.4 µM]
COc1ccc(NC2CCCN(C(=O)c3oc(C)cc3C)C2)cc1OC (stereo not given)	6	2%	14	0	-9%	?
O=C(O)c1ccc(N2C(=O)c3cccc4c(C(=O)O)ccc(c34)C2=O)cc1	0	?	1	26	-7%	20µM*
COc1ccc(N(CC(=O)NC2CCCCC2)C(=O)CNC(=O)c2ccco2)cc1	8	0%	0	2	2%	-9%[15.4 µM]
CC(C)c1ccccc1NC(=O)COC(=O)c1cc(=O)[nH]c(=O)[nH]1	1	-1%	3	0	13%	8%[15.4 µM]
COc1ccc(-c2cc(C3CCN(c4cc(Cl)nc(N)n4)CC3)[nH]n2)cc1	1	-2%	0	6	?	-4%
O=C(/C=C/c1cccc(Cl)c1)c1nc2ccccc2[nH]1	29	1%	3	-82*	17%	-36%
CCOC(=O)N1CCN(C(=O)C2CCN(C(=O)c3ccccc3C)CC2)CC1	.	.	.	-102*	3%	-7%[15.4 µM]
SMILES	TRPV1 potentiator	RXFP1 ag	TRPV1 agonist	RXFP1 antag	gsp antag	gsp ag
C/C=C(/C)C(=O)OC1CC(C)(C)C[C@H]2C3=CC[C@@H]4[C@@]5(C)CCC(O[C@@H]6O[C@@H](C(=O)O)[C@@H](O)C(O[C@@H]7OC[C@H](O)[C@@H](O)[C@@H]7O[C@@H]7OC(CO)C(O)[C@@H](O)[C@@H]7O)C6O[C@@H]6OC(CO)C(O)C(O)C6O)[C@@](C)(CO)[C@@H]5CC[C@]4(C)[C@]3(C)CC(O)[C@@]12CO (stereo not given in full)	.	.	.	.	50µM*	.
CCOc1ccc(/C(O)=C2/C(=O)C(=O)N(CCOCCO)C2c2ccccc2)cc1 (stereo not given)	6	?	-1	15	10%	?
Cc1ccc(C)c(N2CCN(C(=O)CCn3c(=S)[nH]c4cc5c(cc4c3=O)OCO5)CC2)c1	-2	1%	3	-68*	7%	?
CCOc1cc(C(=O)OC(C)C(=O)Nc2ccccc2OC)ccc1OCC(=O)N1CCOCC1 (stereo not given)	.	.	.	-6	-24%	-1%
CCOc1ccc(-n2ccnc(SCC(=O)Nc3ccc(OC)cc3OC)c2=O)cc1	1	2%	4	-9	-3%	-2%
CCCCn1c(C)cc2c(c1=O)C1O[C@](CCCC)(Cc3cc(C#N)ccc31)O2	i	-2%[11.5 µM]	i	.	.	.
O=C1/C(=C/c2ccc(O)cc2)SC(=S)N1CC1CCCO1 (stereo not given)	-6	-1%	26	-73*	0%	?
CCCN(CC(=O)Nc1cccc(Br)c1)CC(=O)Nc1ccc(F)c(F)c1F	-5	1%	18	-6	50µM*	?
CC(C)CCn1c(=O)c2ccccc2n2c(CCC(=O)NCC3CCCO3)nnc12 (stereo not given)	-13	?	1	-13	6%	32µM*
Nc1ncnc2c1ncn2[C@@H]1O[C@H](COP(=O)(O)O)[C@@H](O)[C@H]1O	5	?	4	16	3%	.
CCCCn1c(N)c(N(CC(C)C)C(=O)CSc2n[nH]c(-c3ccc(C)cc3)n2)c(=O)[nH]c1=O	-1	1%	3	-17	9%	-18%
Cc1nc(N2CCCCC2)c2c(C)c(C(=O)Nc3ccccc3C(F)(F)F)sc2n1	-21	2%	89*	-15	-23%	?
CSC1=C(C#N)C(c2ccc3c(c2)OCO3)C2=C(CCCC2=O)N1 (stereo not given)	3	0%	0	-6	-16%	2%
CC(C)(C)c1ccc(OCC(=O)Nc2ccncc2)c(Br)c1	-3	1%	97*	-14	-12%	8%
O=C(NCCC1=CCCCC1)C1CCN(C(=O)N2CCOc3ccccc32)CC1	.	-2%	.	-17	.	.
Cc1ccc(S(=O)(=O)CCC(=O)NCCN2C(=O)S/C(=C\c3ccccc3)C2=O)cc1	11	0%	0	-22	50µM*	4%
O=C(Nc1ccc(-n2cccc2)cc1)C1CC1	?	-1%	19	1	11µM*	-2%[15.4 µM]
O=[N+]([O-])c1cc(-c2nc3nc4ccccc4nc3n2CCc2ccccc2)cc([N+](=O)[O-])c1	-3	-2%	-2	-8	35µM*	-1%[15.4 µM]
CCCCn1c(N)c(N(CCC(C)C)C(=O)CCN2C(=O)C3CC=CCC3C2=O)c(=O)[nH]c1=O (stereo not given)	-5	0%	-1	11	2%	5%[15.4 µM]
CCC(C)c1ccc(NC(=O)c2ccco2)cc1 (stereo not given)	6	0%	82*	-19	-9%	-46%
CC(=O)c1ccc(NC(=O)c2cnn(-c3cccc(F)c3)c2-n2cccc2)cc1	.	1%	.	-68*	.	.
